The text below walks through data of PubChem BioAssay (NCI).

This is part of a sample that, as a whole, favours compounds with a hit. Of some 83,000 tested, about 20% had one in any assay.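 The test compound was applied at a single concentration to cells in 96-well plates for 48 hours, and percent growth was recorded.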 Unmarked numbers belong to inactive results. Calls of active or inactive are those of the source. How the source made its calls: active means growth percent below 10; inactive means the rest.

Among the test systems are HCT-15 colon; HT29 colon; SNB-75 CNS; SNB-19 CNS; U251 CNS; PC-3 prostate; SK-MEL-5 melanoma; UACC-62 melanoma; LOX IMVI melanoma; SK-MEL-28 melanoma; SK-MEL-2 melanoma; EKVX NSCLC; SN12C renal; UO-31 renal; TK-10 renal; ACHN renal; CAKI-1 renal; A498 renal; CCRF-CEM leukemia; MOLT-4 leukemia.
Experiment in all cases: NCI-60 one-dose screen, 48 h (100 = growth as untreated, 0 = no growth, -100 = all killed)
Holding throughout (conditions): 10 µM unless noted

As to `O=C(Nc1ccc(Oc2cccc(Cl)c2)c(Cl)c1)c1cccnn1`, the growth in the test with HCT-15 colon is 56.7%; in the test on HT29 colon it was 89.9%; with SNB-75 CNS it was 77.7%; in the test on SNB-19 CNS, 89.5%; in the test on U251 CNS, 76.7%; in the test on PC-3 prostate, 57.2%. Moreover, the growth in the test with SK-MEL-5 melanoma was 83.8%; in the test on UACC-62 melanoma it was 74.7%; in the test with LOX IMVI melanoma, 88.5%; with SK-MEL-28 melanoma it was 99.4%; with SK-MEL-2 melanoma it was 102%; with EKVX NSCLC, 87.3%. In addition, the growth in the test with SN12C renal was 83.2%; in the test on UO-31 renal it was 64.9%; in the test on TK-10 renal it was 75%; with ACHN renal, 97.9%; in the test with CAKI-1 renal it was 80.8%; with A498 renal, 87.4%. Further, the growth in the test with CCRF-CEM leukemia is 84%; in the test on MOLT-4 leukemia, 80.1%.

Take `Clc1cccc(C2Cc3cnccc3-c3[nH]c4ccncc4c32)c1` (stereo not given): the growth in the test with HCT-15 colon is 25.2%; in the test on HT29 colon it was 40.9%; in the test with SNB-75 CNS it was 73.6%; with SNB-19 CNS, 53.9%; in the test on U251 CNS it was 36.9%; in the test on PC-3 prostate, 21.1%. Besides, the growth in the test with SK-MEL-5 melanoma is -60.2% (active); with UACC-62 melanoma, 36.5%; in the test on LOX IMVI melanoma, 39.7%; in the test on SK-MEL-28 melanoma, 62.7%; with SK-MEL-2 melanoma, 61%; with EKVX NSCLC it was 42.9%. The growth is 56.4% with SN12C renal; 39.1% with UO-31 renal; 53.3% in the test on TK-10 renal; 42.1% in the test with ACHN renal; 50.8% with CAKI-1 renal; 39% in the test on A498 renal. The growth was 49.7% in the test with CCRF-CEM leukemia and 9.28% (active) in the test with MOLT-4 leukemia.

On to `CCCCCCCCn1ccc2cc(NC(=O)CN=[N+]=[N-])ccc21`, for which the growth was 96.8% in the test on HCT-15 colon; 104% with HT29 colon; 99.6% in the test on SNB-75 CNS; 97.1% in the test with SNB-19 CNS; 88.7% in the test with U251 CNS; 91.2% in the test with PC-3 prostate. The growth in the test on SK-MEL-5 melanoma is 98%; with UACC-62 melanoma, 84.2%; in the test with LOX IMVI melanoma, 104%; with SK-MEL-28 melanoma it was 109%; in the test with SK-MEL-2 melanoma, 99.3%; in the test with EKVX NSCLC, 84.9%. The growth with SN12C renal is 107%; in the test with UO-31 renal, 70%; in the test on TK-10 renal it was 111%; in the test on ACHN renal, 104%; in the test with CAKI-1 renal, 93.3%; with A498 renal it was 96.7%. Further, the growth in the test on CCRF-CEM leukemia is 39%; in the test on MOLT-4 leukemia, 93.3%.

For the compound `O=C(/C=C/c1ccccc1)N(C1CCCCC1)C1CCCCC1`, the growth with HCT-15 colon was 86.3%; with HT29 colon, 68.6%; in the test on SNB-75 CNS, 81.4%; in the test with SNB-19 CNS, 87.7%; in the test with U251 CNS, 84.3%; with PC-3 prostate, 60.2%. Besides, the growth in the test with SK-MEL-5 melanoma is 89.9%; with UACC-62 melanoma it was 75%; in the test with LOX IMVI melanoma, 92.3%; in the test on SK-MEL-28 melanoma it was 97.9%; with SK-MEL-2 melanoma, 82.9%; with EKVX NSCLC, 85.1%. For the same compound, the growth with SN12C renal was 97.3%; in the test with UO-31 renal, 97%; in the test on TK-10 renal, 112%; in the test with ACHN renal, 86%; with CAKI-1 renal it was 66.8%; in the test with A498 renal it was 93.4%. Moreover, the figures for the growth in the test with CCRF-CEM leukemia and in the test with MOLT-4 leukemia were 79.6% and 92.1%, respectively.

As for `O=C(N/N=C/c1ccc(Cl)cc1)c1ccc(NC(=O)c2ccccn2)cc1`, the growth with HCT-15 colon is 62.8%; with HT29 colon it was 71.8%; with SNB-75 CNS it was -16% (active); in the test with SNB-19 CNS it was 64.9%; with U251 CNS it was 18.3%; in the test on PC-3 prostate it was 79.8%. For the same compound, the growth with SK-MEL-5 melanoma is 39.7%; in the test on UACC-62 melanoma, 62%; in the test on LOX IMVI melanoma it was 54%; in the test on SK-MEL-28 melanoma, 52.1%; with SK-MEL-2 melanoma it was 78.7%; in the test on EKVX NSCLC, 68.2%. Also, the growth in the test with SN12C renal was 38.2%; in the test on UO-31 renal, 0.719% (active); in the test on TK-10 renal, 47.3%; in the test with ACHN renal, -0.994% (active); in the test on CAKI-1 renal, 41.2%; with A498 renal it was 81.2%. The growth is 91% in the test on CCRF-CEM leukemia and 79.5% in the test on MOLT-4 leukemia.

In the case of `N#Cc1c(-c2ccc(Cl)cc2)nc(NN=Cc2ccc[nH]2)nc1N1CCOCC1`, the growth with HCT-15 colon was 78.9%; in the test on HT29 colon, 66.2%; with SNB-75 CNS, -13.5% (active); in the test with SNB-19 CNS, 74.2%; in the test with U251 CNS, 56.4%; with PC-3 prostate, 46.6%. In addition, the growth was 85.2% in the test with SK-MEL-5 melanoma; 88% with UACC-62 melanoma; 87.8% in the test with LOX IMVI melanoma; 90.8% in the test with SK-MEL-28 melanoma; 98.8% with SK-MEL-2 melanoma; 66% with EKVX NSCLC. In addition, the growth is 40.1% in the test with SN12C renal; 14.8% in the test with UO-31 renal; 63.3% with TK-10 renal; 82.5% in the test with ACHN renal; 63.2% with CAKI-1 renal; 31.7% with A498 renal. In addition, the growth in the test on CCRF-CEM leukemia is 20.8%; in the test with MOLT-4 leukemia it was 17.4%.

On to `Cc1cc(Cl)nc(N2CCN(CCNc3ccnc4cc(Cl)ccc34)CC2)n1`, for which the growth was 22.4% in the test with HCT-15 colon; 10.5% in the test with HT29 colon; 87.5% in the test with SNB-75 CNS; 79.9% in the test on SNB-19 CNS; 55.3% with U251 CNS; 43.1% in the test on PC-3 prostate. Further, the growth with SK-MEL-5 melanoma was -45.2% (active); in the test on UACC-62 melanoma it was 29.7%; with LOX IMVI melanoma it was -14.6% (active); in the test on SK-MEL-28 melanoma, 47.7%; with SK-MEL-2 melanoma, 61.1%; in the test with EKVX NSCLC, 44.8%. Also, the growth with SN12C renal is 71.2%; in the test with UO-31 renal it was 32.4%; in the test with TK-10 renal, 48.2%; in the test on ACHN renal, 58.2%; with CAKI-1 renal, 44.6%; in the test on A498 renal, 42.4%. The growth was 63.1% with CCRF-CEM leukemia and 32.6% with MOLT-4 leukemia.

`Nc1cc(-c2ccc(Cl)cc2)nn1-c1nnc(/C=C/c2ccco2)c(=O)[nH]1`: the growth with HCT-15 colon was 38.1%; with HT29 colon it was 44.2%; in the test on SNB-75 CNS, 67.3%; in the test on SNB-19 CNS it was 57.8%; with U251 CNS, 50.6%; with PC-3 prostate, 52.6%. Moreover, the growth in the test with SK-MEL-5 melanoma was 46%; with UACC-62 melanoma it was 52.5%; in the test on LOX IMVI melanoma, 49.9%; in the test on SK-MEL-28 melanoma, 66.4%; in the test with SK-MEL-2 melanoma, 87.9%; in the test on EKVX NSCLC, 41.7%. The growth in the test on SN12C renal is 68.2%; in the test on UO-31 renal, 3.92% (active); with TK-10 renal, 51.2%; in the test on ACHN renal it was 29.4%; in the test on CAKI-1 renal, 1.03% (active); in the test on A498 renal it was 33.8%. In addition, the growth was 33.9% with CCRF-CEM leukemia and 44.4% with MOLT-4 leukemia.
